Common to all, as to experiment: PBM; 200 nM protein, PBS
What all share (conditions): dsDNA, one strand shown

In test [1] the target is HOXC10 (Homo sapiens, UniProt Q9NYD6 254-340).
Test [2] deals with ALX1 (Homo sapiens, UniProt Q15699 118-204, L144V).
Test [3] addresses HOXD13 (Homo sapiens, UniProt P35453 263-343, T313R).
Test [4] concerns the target ALX1 (Homo sapiens, UniProt Q15699 118-204, L144R).
The target in test [5] is HOXD13 (Homo sapiens, UniProt P35453 263-343).
The target of test [6] is HOXC10 (Homo sapiens, UniProt Q9NYD6 254-340, K271E).
Test [7] concerns the target HOXD13 (Homo sapiens, UniProt P35453 263-343, T313A).
The target in test [8] is ALX1 (Homo sapiens, UniProt Q15699 118-204).
Test [9] concerns the target T1, NKX2-6 (Homo sapiens, UniProt A6NCS4 118-204, R150C).
T1 sequence: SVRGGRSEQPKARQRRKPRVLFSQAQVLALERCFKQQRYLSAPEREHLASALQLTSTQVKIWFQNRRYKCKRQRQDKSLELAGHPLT

In test [10] the target is T2, PAX4 (Homo sapiens, UniProt O43316 9-242, R200K).
T2 sequence: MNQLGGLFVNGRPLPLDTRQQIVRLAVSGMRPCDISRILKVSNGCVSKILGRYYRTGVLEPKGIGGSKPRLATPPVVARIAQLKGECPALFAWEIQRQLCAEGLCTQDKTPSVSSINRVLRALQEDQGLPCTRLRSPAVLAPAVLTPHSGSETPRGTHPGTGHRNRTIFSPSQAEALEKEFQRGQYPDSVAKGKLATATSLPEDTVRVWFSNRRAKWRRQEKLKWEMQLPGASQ

The target of test [11] is T3, PAX4 (Homo sapiens, UniProt O43316 9-242, R227W).
T3 sequence: T2 sequence with K192R, R219W

For test [12], the target named is CRX (Homo sapiens, UniProt O43186 26-111, R41L).
Test [13] addresses ALX4 (Homo sapiens, UniProt Q9H161 200-286).
Test [14] concerns the target ALX4 (Homo sapiens, UniProt Q9H161 200-286, Q225E).
Test [15] deals with HOXC9 (Homo sapiens, UniProt P31274 178-260, R222W).
Test [16] deals with ALX3 (Homo sapiens, UniProt O95076 139-225, N203Q).
The target in test [17] is ALX3 (Homo sapiens, UniProt O95076 139-225).
The target in test [18] is ALX3 (Homo sapiens, UniProt O95076 139-225, L168Q).
Test [19] has as its target ALX3 (Homo sapiens, UniProt O95076 139-225, L168V).
Test [20] has as its target ALX3 (Homo sapiens, UniProt O95076 139-225, N203S).
Test [21] has as its target T4, PAX4 (Homo sapiens, UniProt O43316 9-242).
T4 sequence: T2 sequence with K192R

In test [22] the target is T5, PAX4 (Homo sapiens, UniProt O43316 9-242, R200Q).
T5 sequence: T2 sequence with K192Q

Test [23] has as its target T6, PAX4 (Homo sapiens, UniProt O43316 9-242, F177V).
T6 sequence: T2 sequence with F169V, K192R

The target of test [24] is T7, PAX4 (Homo sapiens, UniProt O43316 9-242, F177Y).
T7 sequence: T2 sequence with F169Y, K192R

Positions count from the first letter of the chain named.

In PMC11006913 one finds binding signal data, which are given here for nine sequences.

Sequence of ALX4 (Homo sapiens, UniProt Q9H161 200-286, Q225E) (Q9H161 200-286 Q225E): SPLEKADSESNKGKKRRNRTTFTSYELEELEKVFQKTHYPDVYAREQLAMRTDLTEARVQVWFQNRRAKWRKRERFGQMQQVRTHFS
Sequence of HOXC10 (Homo sapiens, UniProt Q9NYD6 254-340, K271E) (Q9NYD6 254-340 K271E): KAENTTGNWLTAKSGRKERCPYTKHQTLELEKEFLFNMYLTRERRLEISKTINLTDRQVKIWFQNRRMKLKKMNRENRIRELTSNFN
Sequence of HOXC10 (Homo sapiens, UniProt Q9NYD6 254-340) (Q9NYD6 254-340): as the sequence (Q9NYD6 254-340 K271E) above, with E18K counted along it
Sequence of ALX4 (Homo sapiens, UniProt Q9H161 200-286) (Q9H161 200-286): as the sequence (Q9H161 200-286 Q225E) above, with E26Q counted along it
Sequence of HOXD13 (Homo sapiens, UniProt P35453 263-343) (P35453 263-343): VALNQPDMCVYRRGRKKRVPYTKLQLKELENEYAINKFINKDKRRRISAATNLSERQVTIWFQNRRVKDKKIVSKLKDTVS
Sequence of HOXD13 (Homo sapiens, UniProt P35453 263-343, T313A) (P35453 263-343 T313A): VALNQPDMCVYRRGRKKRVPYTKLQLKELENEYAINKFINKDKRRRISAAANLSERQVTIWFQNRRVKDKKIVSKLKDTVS
Sequence of HOXD13 (Homo sapiens, UniProt P35453 263-343, T313R) (P35453 263-343 T313R): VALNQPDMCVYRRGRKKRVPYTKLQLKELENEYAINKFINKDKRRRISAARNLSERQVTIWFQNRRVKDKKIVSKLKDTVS
Sequence of ALX3 (Homo sapiens, UniProt O95076 139-225) (O95076 139-225): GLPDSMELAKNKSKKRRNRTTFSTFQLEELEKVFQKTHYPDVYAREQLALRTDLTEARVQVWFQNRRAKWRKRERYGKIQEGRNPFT
Sequence of ALX1 (Homo sapiens, UniProt Q15699 118-204) (Q15699 118-204): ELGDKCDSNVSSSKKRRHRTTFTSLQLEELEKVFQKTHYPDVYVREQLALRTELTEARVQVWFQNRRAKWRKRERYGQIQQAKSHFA
Sequence of ALX1 (Homo sapiens, UniProt Q15699 118-204, L144R) (Q15699 118-204 L144R): as the sequence (Q15699 118-204) above, with L27R counted along it
Sequence of ALX3 (Homo sapiens, UniProt O95076 139-225, N203Q) (O95076 139-225 N203Q): as the sequence (O95076 139-225) above, with N65Q counted along it
Sequence of ALX3 (Homo sapiens, UniProt O95076 139-225, N203S) (O95076 139-225 N203S): as the sequence (O95076 139-225) above, with N65S counted along it
Sequence of ALX3 (Homo sapiens, UniProt O95076 139-225, L168Q) (O95076 139-225 L168Q): as the sequence (O95076 139-225) above, with L30Q counted along it
Sequence of ALX3 (Homo sapiens, UniProt O95076 139-225, L168V) (O95076 139-225 L168V): as the sequence (O95076 139-225) above, with L30V counted along it
Sequence of ALX1 (Homo sapiens, UniProt Q15699 118-204, L144V) (Q15699 118-204 L144V): as the sequence (Q15699 118-204) above, with L27V counted along it
Sequence of HOXC9 (P31274 178-260 R222W): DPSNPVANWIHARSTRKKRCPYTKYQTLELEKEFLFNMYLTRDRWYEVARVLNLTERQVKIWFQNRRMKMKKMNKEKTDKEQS
Sequence of CRX (O43186 26-111 R41L): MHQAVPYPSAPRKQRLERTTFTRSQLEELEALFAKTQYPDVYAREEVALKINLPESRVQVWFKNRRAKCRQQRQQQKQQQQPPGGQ

Take ATTTATAG: the binding signal is 12.2 upbm affinity estimate (log intensity, higher = more binding, comparable within an allelic series) in [1]; 8.9 upbm affinity estimate (log intensity, higher = more binding, comparable within an allelic series) in test [2]; 11.1 upbm affinity estimate (log intensity, higher = more binding, comparable within an allelic series) in [3]; 9.04 upbm affinity estimate (log intensity, higher = more binding, comparable within an allelic series) in test [4]; 12.1 upbm affinity estimate (log intensity, higher = more binding, comparable within an allelic series) in [5]; 11.4 upbm affinity estimate (log intensity, higher = more binding, comparable within an allelic series) in test [6]. Moreover, the binding signal in [7] was 11.9 upbm affinity estimate (log intensity, higher = more binding, comparable within an allelic series); in [8], 9.11 upbm affinity estimate (log intensity, higher = more binding, comparable within an allelic series).
With GAGGCCTC, the binding signal in test [1] is 10.1 upbm affinity estimate (log intensity, higher = more binding, comparable within an allelic series); in test [9], 9.72 upbm affinity estimate (log intensity, higher = more binding, comparable within an allelic series); in test [6], 10.1 upbm affinity estimate (log intensity, higher = more binding, comparable within an allelic series).
As for TAATACGA, the binding signal in test [1] is 11 upbm affinity estimate (log intensity, higher = more binding, comparable within an allelic series); in test [10], 11.6 upbm affinity estimate (log intensity, higher = more binding, comparable within an allelic series); in [11], 10.9 upbm affinity estimate (log intensity, higher = more binding, comparable within an allelic series); in [12] it was 10.4 upbm affinity estimate (log intensity, higher = more binding, comparable within an allelic series).
For the sequence ATGCATAA, the binding signal was 11.2 upbm affinity estimate (log intensity, higher = more binding, comparable within an allelic series) in test [1]; 10.3 upbm affinity estimate (log intensity, higher = more binding, comparable within an allelic series) in test [13]; 9.57 upbm affinity estimate (log intensity, higher = more binding, comparable within an allelic series) in test [14]; 10.9 upbm affinity estimate (log intensity, higher = more binding, comparable within an allelic series) in [6].
As for CCAATAAA, the binding signal in test [1] was 12.1 upbm affinity estimate (log intensity, higher = more binding, comparable within an allelic series); in test [14], 11.4 upbm affinity estimate (log intensity, higher = more binding, comparable within an allelic series); in [3], 11.1 upbm affinity estimate (log intensity, higher = more binding, comparable within an allelic series); in test [5], 12.4 upbm affinity estimate (log intensity, higher = more binding, comparable within an allelic series); in [6] it was 11.3 upbm affinity estimate (log intensity, higher = more binding, comparable within an allelic series); in [7] it was 12.2 upbm affinity estimate (log intensity, higher = more binding, comparable within an allelic series). Also, the binding signal in [15] is 11.1 upbm affinity estimate (log intensity, higher = more binding, comparable within an allelic series).
As to CTGGTGGC, the binding signal in [1] is 9.99 upbm affinity estimate (log intensity, higher = more binding, comparable within an allelic series); in test [13] it was 7.93 upbm affinity estimate (log intensity, higher = more binding, comparable within an allelic series); in test [14], 8.14 upbm affinity estimate (log intensity, higher = more binding, comparable within an allelic series); in test [6], 10.1 upbm affinity estimate (log intensity, higher = more binding, comparable within an allelic series).
In the case of CCTGGGAC, the binding signal in test [1] is 9.91 upbm affinity estimate (log intensity, higher = more binding, comparable within an allelic series); in [16], 7.73 upbm affinity estimate (log intensity, higher = more binding, comparable within an allelic series); in test [6], 9.99 upbm affinity estimate (log intensity, higher = more binding, comparable within an allelic series); in test [17] it was 7.73 upbm affinity estimate (log intensity, higher = more binding, comparable within an allelic series); in test [18] it was 7.73 upbm affinity estimate (log intensity, higher = more binding, comparable within an allelic series); in test [19], 7.7 upbm affinity estimate (log intensity, higher = more binding, comparable within an allelic series). For the same sequence, in test [20], the binding signal was 7.68 upbm affinity estimate (log intensity, higher = more binding, comparable within an allelic series).
Regarding AGGGAGGC, the binding signal in test [1] is 9.98 upbm affinity estimate (log intensity, higher = more binding, comparable within an allelic series); in test [10], 9.2 upbm affinity estimate (log intensity, higher = more binding, comparable within an allelic series); in test [21] it was 9.2 upbm affinity estimate (log intensity, higher = more binding, comparable within an allelic series); in test [22] it was 9.17 upbm affinity estimate (log intensity, higher = more binding, comparable within an allelic series); in [23] it was 9.02 upbm affinity estimate (log intensity, higher = more binding, comparable within an allelic series); in [6] it was 10 upbm affinity estimate (log intensity, higher = more binding, comparable within an allelic series). Further, the binding signal was 9.16 upbm affinity estimate (log intensity, higher = more binding, comparable within an allelic series) in test [24] and 9.18 upbm affinity estimate (log intensity, higher = more binding, comparable within an allelic series) in [11].
In the case of GATGTTAA, in [1], the binding signal was 10.8 upbm affinity estimate (log intensity, higher = more binding, comparable within an allelic series).
